PubChem BioAssay (NCATS)
Calls of active or inactive are those of the source. Calls follow the shape of the dose curve; as a rule, active = well fitted curve in the direction sought with a large enough effect; inconclusive = small, poorly fitted or top-dose-only effect, or another doubt; inactive = no such curve, though single readings can be large or run the other way.

Target: Hexokinase-4 (Homo sapiens) + Glucokinase regulatory protein (Homo sapiens) (UniProt P35557+Q14397)
Test: qHTS assay for inhibitors of recombinant human GCK-GKRP interaction: HTRF assay (AID 743207)
Details: recombinant GCK-GKRP HTRF binding, 60 min; series mostly up to 57.5 µM
Summary of the method: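 HTRF binding of 5 nM GST-GCK and 5 nM FLAG-GKRP with 2 uM S6P in pH 7.1 Hepes buffer (MgCl2, KCl, DTT, Tween 20, BSA). Anti-FLAG XL665 and anti-GST donor added, 60 min at room temperature; 665/615 nm read, normalized to with- and without-GCK controls.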

Hexokinase-4 (Homo sapiens) + Glucokinase regulatory protein (Homo sapiens), sequence (P35557 whole entry, looked up): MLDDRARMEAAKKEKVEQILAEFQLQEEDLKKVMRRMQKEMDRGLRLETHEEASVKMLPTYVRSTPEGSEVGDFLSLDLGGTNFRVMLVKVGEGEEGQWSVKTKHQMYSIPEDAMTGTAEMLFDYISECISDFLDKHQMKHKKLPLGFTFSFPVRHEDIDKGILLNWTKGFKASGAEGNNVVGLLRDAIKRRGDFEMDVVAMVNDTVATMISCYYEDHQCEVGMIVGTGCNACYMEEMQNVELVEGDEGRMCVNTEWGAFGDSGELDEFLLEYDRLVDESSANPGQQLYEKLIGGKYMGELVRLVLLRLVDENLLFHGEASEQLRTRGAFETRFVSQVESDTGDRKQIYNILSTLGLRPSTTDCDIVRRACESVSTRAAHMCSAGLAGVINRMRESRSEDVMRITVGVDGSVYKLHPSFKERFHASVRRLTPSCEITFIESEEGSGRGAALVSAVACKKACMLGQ
Hexokinase-4 (Homo sapiens) + Glucokinase regulatory protein (Homo sapiens), sequence (Q14397 whole entry, looked up): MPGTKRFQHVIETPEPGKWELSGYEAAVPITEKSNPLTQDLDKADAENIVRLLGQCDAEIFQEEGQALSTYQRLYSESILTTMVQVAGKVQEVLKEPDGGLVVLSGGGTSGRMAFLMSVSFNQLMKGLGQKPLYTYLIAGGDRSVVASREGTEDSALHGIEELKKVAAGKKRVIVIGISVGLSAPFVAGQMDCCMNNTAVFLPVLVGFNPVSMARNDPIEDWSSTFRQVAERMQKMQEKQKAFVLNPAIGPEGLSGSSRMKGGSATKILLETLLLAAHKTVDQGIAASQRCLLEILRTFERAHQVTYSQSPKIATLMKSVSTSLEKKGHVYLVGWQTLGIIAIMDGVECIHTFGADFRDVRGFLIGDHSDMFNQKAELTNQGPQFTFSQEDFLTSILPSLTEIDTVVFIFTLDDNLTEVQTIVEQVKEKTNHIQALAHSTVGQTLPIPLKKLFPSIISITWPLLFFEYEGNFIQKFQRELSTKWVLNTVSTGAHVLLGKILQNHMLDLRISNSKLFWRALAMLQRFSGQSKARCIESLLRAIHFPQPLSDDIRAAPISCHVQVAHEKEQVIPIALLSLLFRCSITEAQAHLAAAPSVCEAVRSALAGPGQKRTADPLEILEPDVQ

Row | SMILES | outcome
1 | CCCN1CCC[C@H](c2cccc(O)c2)C1 | inactive
2 | Cc1nccc2c1[nH]c1ccccc12 | inactive
3 | C[C@@H](N)Cc1cnc[nH]1 | inactive
4 | CC(C)Oc1cccnc1N(C)C1CCN(Cc2ccccc2)CC1 | inactive
5 | C[N+]1(C)C2CCC1CC(OC(=O)C(CO)c1ccccc1)C2 (configuration not stated) | inactive
6 | CC(C)NC(C)Cc1ccc(I)cc1 (configuration not stated) | inactive
7 | O=C(O)CC[N+](=O)[O-] | inactive
8 | O=C(O)[C@@H]1CCN1 | inactive
9 | COc1cc(C(O)CN)ccc1O (configuration not stated) | inactive
10 | O=C1CCCN1CC#CCN1CCCC1 | inactive
11 | C=CCN1CC[C@]23CCCCC2[C@H]1Cc1ccc(O)cc13 (some centres not stated) | inactive
12 | CC(=O)NCCc1c[nH]c2ccccc12 | inactive
13 | CS(=N)(=O)CC[C@H](N)C(=O)O (some centres not stated) | inactive
14 | NC(CP(=O)(O)O)C(=O)O (configuration not stated) | inactive
15 | CN[C@@H]1C[C@@H](c2ccc(Cl)c(Cl)c2)c2ccccc21 | inactive
16 | NC(N)=NOCCC(N)C(=O)O (configuration not stated) | inactive
17 | CCCCc1ccc(C(=O)O)nc1 | inactive
18 | CNCCc1ccc(O)c(O)c1 | inactive
19 | CCCN(CCC)[C@@H]1CCc2ccc(O)cc2C1 | inactive
20 | c1ccc(C2(c3ccccc3)CC2C2=NCCN2)cc1 (configuration not stated) | inactive
21 | NCCc1c[nH]c2ccccc12 | inactive
22 | Cn1cnc(CCN)c1 | inactive
23 | C[C@@H]1O[C@H](C[N+](C)(C)C)C[C@H]1O | inactive
24 | NC1CCc2cc(O)c(O)cc2C1 (configuration not stated) | inactive
25 | CC(Cc1ccc(O)cc1)NCC(O)c1cc(O)cc(O)c1 (configuration not stated) | inactive
26 | NC(=NCCC[C@H](N)C(=O)O)N[N+](=O)[O-] | inactive
27 | CCCN1CCO[C@@H]2c3cc(O)ccc3OC[C@H]21 | inactive
